Assay results published in PubChem BioAssay AID1159580 (chemical genetic matrix, 2015).
About 2,000 (36%) of roughly 5,500 compounds were called active. Roughly 18% stayed inconclusive and do not appear here. Rule as the data show it: active = normalized growth mostly below about 0.91 (no sharp cut-off); inconclusive = no clear call, values can overlap the other calls; inactive = mostly above about 0.92. The list shows a part of the results. Where a SMILES comes first, the peptide text is derived from it.

Assay: chemical genetic growth profiling, strain panel (AID 1159580);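 also: tested at 20 µM; growth read once vehicle control cultures reached saturation at 30 °C; 1 = growth at the plate median or of vehicle wells; lower values mean less growth of the strain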
Settings: S. cerevisiae deletion strains, growth OD
[1] = locus YHR030C, strain SLT2, stronger effect = lower value
[2] = locus YJL095W, strain BCK1, stronger effect = lower value

Measured: normalized growth

Nc1nc2[nH]c(=O)c(=O)[nH]c2c(=O)[nH]1
inactive: locus YAL013W, strain DEP1, stronger effect = lower value 1.01 | locus YBR021W, strain FUR4, stronger effect = lower value 0.971 | locus YBR229C, strain ROT2, stronger effect = lower value 0.998 | locus YCL029C, strain bik1, stronger effect = lower value 1.03 | locus YDL035C, strain GPR1, stronger effect = lower value 1.01 | locus YDL074C, strain BRE1, stronger effect = lower value 1.01 | locus YDL101C, strain DUN1, stronger effect = lower value 1 | locus YDL134C, strain PPH21, stronger effect = lower value 1.02 | locus YDL185W, strain tfp1, stronger effect = lower value 1.01 | locus YDL192W, strain arf1, stronger effect = lower value 0.995 | locus YDR101C, strain arx1, stronger effect = lower value 0.987 | locus YDR162C, strain NBP2, stronger effect = lower value 1.05 | locus YDR318W, strain mcm21, stronger effect = lower value 1.01 | locus YDR388W, stronger effect = lower value 1.01 | locus YDR502C, strain sam2, stronger effect = lower value 1.01 | locus YEL061C, strain CIN8, stronger effect = lower value 1.01 | locus YER110C, stronger effect = lower value 1.01 | locus YER155C, strain BEM2, stronger effect = lower value 1.01 | locus YER167W, strain BCK2, stronger effect = lower value 1.01 | locus YGL078C, strain dbp3, stronger effect = lower value 1.01 | locus YGL086W, strain mad1, stronger effect = lower value 0.978 | locus YGL248W, strain PDE1, stronger effect = lower value 1.01 | locus YGR078C, strain PAC10, stronger effect = lower value 1.01 | locus YGR135W, strain pre9, stronger effect = lower value 1.03 | locus YGR252W, strain gcn5, stronger effect = lower value 1.01 | [1] 1.01 | locus YHR079C, strain IRE1 (second series), stronger effect = lower value 1 | locus YHR094C, strain hxt1, stronger effect = lower value 1.01 | locus YHR129C, strain ARP1, stronger effect = lower value 1.01 | locus YHR200W, strain rpn10, stronger effect = lower value 0.992 | locus YIL066C, strain RNR3, stronger effect = lower value 1.02 | locus YIL073C, strain SPO22, stronger effect = lower value 1.04 | locus YIL125W, strain kgd1, stronger effect = lower value 1.01 | locus YIR030C, strain dcg1, stronger effect = lower value 1.01 | [2] 1.02 | locus YJL134W, strain LCB3, stronger effect = lower value 1.02 | locus YJL168C, strain set2, stronger effect = lower value 1 | locus YJL187C, strain SWE1 (second series), stronger effect = lower value 1.01 | locus YJR043C, strain POL32, stronger effect = lower value 0.996 | locus YKL009W, strain mrt4, stronger effect = lower value 0.998 | locus YKL068W, stronger effect = lower value 1.01 | locus YKL085W, strain MDH1 (second series), stronger effect = lower value 1.02 | locus YKL085W, strain MDH1, stronger effect = lower value 1.02 | locus YKL190W, strain CNB1, stronger effect = lower value 1.01 | locus YKR001C, strain vps1, stronger effect = lower value 1 | locus YLR039C, strain RIC1, stronger effect = lower value 1.03 | locus YLR058C, strain SHM2, stronger effect = lower value 1.01 | locus YLR102C, strain apc9, stronger effect = lower value 1.01 | locus YLR262C, strain YPT6, stronger effect = lower value 1.08 | locus YLR268W, strain sec22, stronger effect = lower value 1.02 | locus YLR330W, strain CHS5, stronger effect = lower value 1.01 | locus YLR342W, strain FKS1 (second series), stronger effect = lower value 0.973 | locus YLR371W, strain rom2, stronger effect = lower value 1.02 | locus YLR418C, strain cdc73, stronger effect = lower value 0.971 | locus YML016C, strain PPZ1, stronger effect = lower value 0.996 | locus YML032C, strain rad52, stronger effect = lower value 1.02 | locus YML124C, strain tub3, stronger effect = lower value 1.01 | locus YMR078C, strain ctf18, stronger effect = lower value 1 | locus YMR223W, strain ubp8, stronger effect = lower value 1.01 | locus YMR263W, strain SAP30, stronger effect = lower value 1.01 | locus YMR307W, strain GAS1, stronger effect = lower value 1.02 | locus YNL067W, strain RPL9B, stronger effect = lower value 1.02 | locus YNL128W, strain TEP1, stronger effect = lower value 1.05 | locus YNL153C, strain GIM3, stronger effect = lower value 1.01 | locus YNL233W, strain BNI4, stronger effect = lower value 1.03 | locus YNL250W, strain rad50, stronger effect = lower value 1.02 | locus YNL271C, strain bni1, stronger effect = lower value 1.01 | locus YNL298W, strain CLA4, stronger effect = lower value 1 | locus YNL307C, strain MCK1, stronger effect = lower value 1 | locus YNR052C, strain pop2, stronger effect = lower value 1.02 | locus YOL006C, strain TOP1, stronger effect = lower value 1.01 | locus YOL012C, strain htz1 1.04 | locus YOL147C, strain pex11, stronger effect = lower value 1 | locus YOR061W, strain CKA2, stronger effect = lower value 1 | locus YOR069W, strain VPS5, stronger effect = lower value 1.01 | locus YOR136W, strain idh2, stronger effect = lower value 1.01 | locus YOR144C, strain elg1, stronger effect = lower value 1 | locus YOR184W, strain ser1, stronger effect = lower value 0.996 | locus YOR316C, strain cot1, stronger effect = lower value 1.01 | locus YPR119W, strain clb2, stronger effect = lower value 1.02 | locus YPR141C, strain kar3, stronger effect = lower value 1.01 | locus YPR163C, strain tif3, stronger effect = lower value 1.02 | locus YPR167C, strain met16, stronger effect = lower value 1.04 | strain wtn01, stronger effect = lower value 1

CC(C)C[C@H](N)C(=O)N[C@@H](C)C(=O)O (H-Leu-Ala-OH)
inactive: [1] 1.01 | locus YHR079C, strain IRE1, stronger effect = lower value 1.01 | [2] 1.02 | locus YJR066W, strain TOR1, stronger effect = lower value 0.975 | locus YLR113W, strain HOG1, stronger effect = lower value 1.02 | locus YNL183C, strain NPR1, stronger effect = lower value 0.954 | locus YOR231W, strain MKK1, stronger effect = lower value 1.03 | locus YPL256C, strain CLN2, stronger effect = lower value 1.02
